Screening results (PubChem BioAssay)
Hits are enriched below; roughly 1.5% of the tested compounds scored in any of these assays.
IDE cell inh – inhibits human insulin-degrading enzyme in HEK cells. P14735. FAbetaB cleavage, fluorescence polarization. inhibition, % at 5.59 µM. actives 0.41% (n = 320,000);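 active means percent inhibition above the average of all tested compounds plus 3 SD, set per screening campaign, cut at about 16% in these data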;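 further: IDE supplied by intact live HEK cells; FP after avidin binding of uncleaved biotin substrate so inhibition keeps polarization high; 0% = DMSO wells and 100% = 60 µM reference IDE inhibitor Ii1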
MCL1-BIM inh – MCL1-BIM-BH3 interaction inhibition (human) | Q07820 | actives 0.68% (n = 320,000) | GST-MCL1 / FITC-Bim-BH3 fluorescence polarization | AID 2057 | inhibition, % at 10.9 µM;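 active means inhibition above the mean inhibition of all tested compounds plus 3 SD, set per campaign, cut at about 40% in these data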;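 further: 0% = DMSO wells and 100% = unlabeled Bim-BH3 peptide control; higher means more loss of mP so more displacement of Bim peptide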
GLD-1 TGE inh – GLD-1-TGE RNA interaction inhibition (C. elegans); Q17339; purified GLD-1 + fluorescein TGE RNA, fluorescence polarization; inhibition, % at 5.96 µM; actives 0.44% (n = 320,000); AID 2280;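 active means percent inhibition above a per-plate cutoff, the plate mean of test compounds plus 3 SD, cut at about 30% in these data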;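 further: 0% = DMSO wells with GLD-1 and probe and 100% = wells lacking GLD-1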
Bcl-xL primary – inhibitors of human Bcl-xL; Q07817; GST-Bcl-xL / FITC-Bim BH3 peptide fluorescence polarization; inhibition, % at 10.9 µM; actives 0.7% (n = 320,000); AID 2129;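 active means inhibition above the mean of all tested compounds plus 3 SD, cutoff set per campaign, cut at about 30% in these data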;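 further: 0% = DMSO wells and 100% = unlabeled Bim-BH3 peptide competitor; inhibitors lower millipolarization by displacing the labeled peptide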
MEX-5 binding – C. elegans MEX-5 TCR-2 RNA binding activity. Q9XUB2. MEX-5/FITC-TCR2 RNA binding, fluorescence polarization; hits give low values. actives 0.38% (n = 300,000). activity score (negative = inhibition of binding), % at 10 µM;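 active means inhibition past about -25% in most replicates, and total fluorescence under double the plate's negative control median, limit read from the data; inconclusive means replicates evenly split on the limit, or fluorescence at least double controls; inactive means too little inhibition in most replicates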;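 further: 0% = DMSO and -100% = 5 µM competing unlabeled TCR2 RNA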
Target sequence (Q9XUB2 whole entry, looked up): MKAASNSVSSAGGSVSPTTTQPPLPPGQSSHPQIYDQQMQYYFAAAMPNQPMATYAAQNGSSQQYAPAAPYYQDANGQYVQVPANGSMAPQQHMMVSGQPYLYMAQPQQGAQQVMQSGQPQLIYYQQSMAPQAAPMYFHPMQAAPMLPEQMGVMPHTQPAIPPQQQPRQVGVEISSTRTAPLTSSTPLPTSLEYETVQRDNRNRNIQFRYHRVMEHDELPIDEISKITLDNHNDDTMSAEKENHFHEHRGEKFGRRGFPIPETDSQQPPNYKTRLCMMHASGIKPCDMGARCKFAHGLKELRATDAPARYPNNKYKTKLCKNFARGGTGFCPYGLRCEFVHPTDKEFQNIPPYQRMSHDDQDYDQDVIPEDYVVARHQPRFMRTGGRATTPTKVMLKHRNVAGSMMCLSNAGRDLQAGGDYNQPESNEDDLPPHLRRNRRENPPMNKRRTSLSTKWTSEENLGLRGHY
IDE cell activ – activators of human insulin-degrading enzyme in cells | P14735 | HEK cells, FAbeta-B cleavage, fluorescence polarization; 0% vehicle, 100% cell-free pure enzyme wells | activation, % at 5.96 µM | actives 0.073% (n = 340,000);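 active means activation above the mean of all tested compounds plus 3 SD, set per screening campaign, cut at about 17% in these data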
Bcl-xL conf – Bcl-xL (human) inhibition, MCL1 counter-screen confirmation. shares compounds with MCL1-BIM inh. GST-Bcl-xL / FITC-Bim BH3 peptide FP binding. inhibition, % at 10.9 µM. actives 54% (n = 1,700). AID 2166;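 active means inhibition above a cutoff equal to the mean inhibition of all tested compounds plus 3 SD, cut at about 30% in these data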;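 further: 0% = DMSO wells and 100% = unlabeled Bim BH3 control peptide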
MCL1 BIM confirm – MCL1-BIM-BH3 interaction inhibition, confirmation. shares compounds with MCL1-BIM inh. GST-MCL1 / FITC-Bim-BH3 fluorescence polarization. inhibition, % at 10.9 µM. actives 61% (n = 1,700);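 active means inhibition above the average of all tested compounds plus 3 SD, cut at about 40% in these data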;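 further: 0% = DMSO wells and 100% = unlabeled Bim-BH3 control peptide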
Numbers without * were called inactive; ? = inconclusive; nt = not tested or not shown; + = active, no number.

SMILES	IDE cell inh	MCL1-BIM inh	GLD-1 TGE inh	Bcl-xL primary	MEX-5 binding	IDE cell activ	Bcl-xL conf	MCL1 BIM confirm
Cc1ccc(CNC(=O)CC(C)S(=O)(=O)c2ccc3c(c2)NC(=O)CS3)o1 (stereo not given)	-4	86*	46*	85*	-17	-2	8	-9
COc1ccc2oc(C(=O)N3CCN(S(=O)(=O)c4cccc([N+](=O)[O-])c4)CC3)c(C)c2c1	-4	46*	7	0	1	-7	6	8
NC(=O)C1CCN(C(=O)CCNS(=O)(=O)c2ccccc2F)CC1	-2	0	4	5	nt	4	nt	nt
Nc1ccc(N2CCCCCC2)cc1	-3	42*	21	27	nt	nt	38*	57*
O=C(CN1C(=O)/C(=C2\SC(=S)N(CCS(=O)(=O)O)C2=O)c2ccccc21)Nc1cccc(Br)c1	2	103*	0	21	0	-3	26	94*
COc1ccc2nc(N3CCCC3)c(C#N)cc2c1	8	67*	49*	74*	3	0	115*	130*
Fc1ccc(C2=CC(c3ccc(Br)o3)n3ncnc3N2)cc1 (stereo not given)	92*	+	163*	180*	nt	-67	125*	156*
CNC(=O)c1c(N)sc2c1CCCCC2	2	72*	36*	56*	-9	nt	44*	52*
O=C(COc1ncnc2sccc12)Nc1cccc(S(=O)(=O)N2CCOCC2)c1	-1	-4	-1	-7	nt	2	nt	nt
CCOc1ncccc1C(=O)NNC(=O)c1cccc(S(=O)(=O)N2CCOCC2)c1	-1	nt	2	nt	nt	-2	nt	nt
Cc1cc(/C=N/NC(N)=S)c(O)c(/C=N/NC(N)=S)c1	3	+	189*	+	-4	8	189*	+
Cc1nn(-c2ccc(N3CCCCC3)nn2)c(C)c1CCC(=O)Nc1cc(F)ccc1F	3	1	4	0	1	-2	nt	nt
Cc1cccc(NC(=O)CNC(=O)CCc2nc3sc4c(c3c(=O)[nH]2)CCCC4)c1C	5	43*	-11	22	-6	0	34*	67*
CCNc1cccc2c1C(=O)N(C)C2=O	-7	+	180*	177*	0	6	167*	+
Cc1ccccc1-n1c(SCc2c(C)noc2C)nnc1-c1cccnc1	10	144*	89*	133*	-17	-19	116*	136*
CC1CCN(C(=O)COC(=O)c2ccc3c(c2)OCO3)CC1	-2	1	-6	0	2	2	nt	nt
N#CC(C#N)=C1C=CC=CN1/C(=C\c1ccccc1)C(=O)c1cccs1	1	42*	6	29	0	-6	37*	65*
O=c1c2ccccc2nc(/C=C/c2cccc(Br)c2)n1CCCO	2	1	-7	-1	2	2	nt	nt
O=C1NC(=S)S/C1=C\c1ccc(SCc2ccccc2)o1	4	-33	-32	-5	nt	3	nt	nt
COc1ccc(C2OC34CCCCC3C(C#N)(C#N)C2(C#N)C(=N)O4)cc1 (stereo not given)	-2	155*	101*	135*	-84*	1	105*	135*
NC(=O)NC(Cc1ccccc1)C(=O)NNC(=O)COc1ccccc1Cl (stereo not given)	6	nt	0	nt	nt	3	nt	nt
O=c1nc(/C=C/c2ccc(-c3ccc(F)cc3)o2)cc(C(F)(F)F)[nH]1	5	44*	-11	11	0	nt	40*	22
Oc1ccc(N=C/C=C/c2cccc(Br)c2)cc1-c1nc2ccccc2s1	12	50*	22	36*	2	4	18	18
N#C/C(=C\c1ccc(Cl)cc1)c1nc2ncccc2[nH]1	2	14	3	13	-5	2	nt	nt
O=C(c1coc(=O)c(Br)c1)N1CCC(C(O)(c2ccccc2)c2ccccc2)CC1	2	7	0	5	0	3	nt	nt
SMILES	IDE cell inh	MCL1-BIM inh	GLD-1 TGE inh	Bcl-xL primary	MEX-5 binding	IDE cell activ	Bcl-xL conf	MCL1 BIM confirm
N#C/C(=C\c1cccc([N+](=O)[O-])c1)C(=O)NCC1CCCO1 (stereo not given)	-3	50*	15	61*	-5	1	2	0
O=[N+]([O-])c1c(NCCCO)cc(SCc2ccco2)c2nonc12	0	59*	5	31*	-6	4	14	12
Cc1cc(Nc2ccc(Cl)cc2)nc(N)n1	1	2	5	-1	-1	-1	nt	nt
Cc1ccc(-c2n[nH]c(=O)c3ccccc23)cc1S(=O)(=O)NCC1CCCO1 (stereo not given)	4	-3	-14	0	1	-6	nt	nt
O=C(CCCc1c[nH]c2ccccc12)Nc1ccc(S(=O)(=O)Nc2ncccn2)cc1	-1	0	7	-3	1	8	nt	nt
CCC1OC23CCCCC2C(C#N)(C(=N)O3)C1(C#N)C#N (stereo not given)	5	78*	57*	77*	0	7	4	7
CCOC(=O)C1C(c2ccccc2)C(C(=O)OCC)C1c1ccccc1 (stereo not given)	-2	1	3	5	-1	5	nt	nt
O=C(CSc1nc2ccccc2s1)NNC(=S)Nc1ccc(Cl)cc1	4	43*	-1	7	-3	4	14	13
COc1ccccc1C(=O)Oc1ccc2c(c1)O/C(=C\c1ccncc1)C2=O	7	142*	101*	123*	-26*	0	32*	52*
COc1cc(-c2c(C(C)=O)c(C)nc3c2C(=O)c2ccccc2-3)cc(OC)c1OC	nt	nt	nt	nt	0	2	nt	nt
C1=C(c2ccc(-c3ccccc3)cc2)Nc2ncnn2C1c1ccco1 (stereo not given)	nt	nt	nt	nt	nt	-136	nt	nt
Cc1nn(CCO)c2ncc(C(=O)c3cc(Cl)ccc3O)cc12	6	-5	-1	-4	0	4	nt	nt
CCOc1ccc(NC(=O)CN(C)C(=O)C2=COCCO2)cc1OCC	-7	-6	5	-1	0	0	nt	nt
COc1ccc(OC)c(/C=C2\NC(=O)NC2=O)c1	6	-2	12	2	-7	2	nt	nt
COc1ccc(Cl)cc1C(=O)NNC(=O)CCNS(=O)(=O)c1ccccc1	0	nt	-3	nt	nt	5	nt	nt
CC(C)(C)c1cc[n+](-c2[nH]c(=O)sc2/C=N/NC(=O)c2ccccc2[O-])cc1	0	126*	70*	97*	-18	0	84*	129*
Nc1c(C(=O)Nc2ccc(S(=O)(=O)N3CCCC3)cc2)sc2nc3ccc(OC(F)(F)F)cc3cc12	-4	48*	23	57*	-13	-3	36*	42*
